The source of these data is PubChem BioAssay AID1347413 (National Center for Advancing Translational Sciences (NCATS), 2020).

The source made the active and inactive calls. Calls come from the whole dose curve; as a rule, active = well fitted curve in the direction sought with a large enough effect; inactive = no such curve, though single readings can be large or run the other way.

A short description of this experiment: qHTS to identify inhibitors of the type 1 interferon - major histocompatibility complex class I in skeletal muscle: tertiary screen by RT-qPCR, retest select compounds. Conditions: C25cl48 myoblasts, IFN-beta, HLA-B RT-qPCR, 24 h; series mostly up to 49.8 µM; activity change, negative = inhibition: at the top concentration. From the text: Assay Submitter (PI): Travis B. Kinder Ph.D. & James Inglese Ph.D. Assay Development and Screening Technology Laboratory (ADST) National Center for Advancing Translational Sciences (NCATS), Rockville, MD National Institute of Health (NIH), Bethesda, Maryland Idiopathic inflammatory myopathies, collectively referred to as myositis, are a group of rare autoimmune diseases characterized by skeletal muscle inflammation, weakness, and usually accompanied by systemic pathologies of the skin, lungs, or vasculature. Current immunosuppressive therapies and glucocorticoids are often not curative and are accompanied by harsh side effects, especially in children with juvenile myositis. We initiated a drug repurposing and development program to identify more targeted, less toxic therapeutics to treat myositis. Although its cause is not known, muscle from a subset of patients have an abundance of the inflammatory type 1 interferon (IFN) and a down-stream product major histocompatibility complex class I (MHC class I), which are both thought to contribute to damage and weakness. We conducted quantitative high throughput screening (qHTS) on 6,576 compounds (4,679 unique) through a series of cell-based assays to identify those that inhibit the IFN-stimulated expression of MHC class I in muscle precursor cells (myoblasts). The compound identification and evaluation strategy utilized a primary screen with reporter-tagged MHC class I in genome-engineered myoblasts, ATP content counter screen for viability, HLA-ABC immunofluorescence secondary screen, and HLA-B RT-qPCR tertiary screen. To determine if active compounds identified by qHTS in HLA-B HiBit reporter cells, and confirmed by HLA-ABC immunofluorescence, can inhibit the transcription of HLA-B mRNA, compounds were assayed by RT-qPCR. […] Briefly, five compounds identified from primary, counter, and secondary screening as inhibitory with minimal cytotoxicity were dispensed into 384-well plates using acoustic dispensing in a 6-point, 1:7 titration with a high final concentration of 10 uM. Normal immortalized human myoblasts C25cl48 were added to the plate with 4.0 ng/ml human IFN-beta for 24 hours, and cells were harvested and assayed by the Cells-to-Ct kit with TaqMan assays (Thermo Fisher).
PROTOCOL TABLE (as described by Inglese et al., 2007) SEQUENCE No. (e.g., 1, 2, 3, etc.); PARAMETER (e.g., Cells, Incubation, Reagent, etc.); VALUE; DESCRIPTION 0; Compounds; 150 nl; Follow-up compounds dispensed at 150 nl/well with Labcyte Echo 655 acoustic dispenser into one Corning white/clear bottom, high base TC 384-well plates (3765) 1a; Cells; 30 uL; Using a p200 manual pipette, seed 780 cells/well into 1 plate in 30 ul/well of iHSKM growth medium without dexamethasone into columns wells A1-A6. […]
(qHTS replaces the single test concentration by a dilution series.)
`Cc1ncsc1-c1ccc([C@H](C)NC(=O)[C@@H]2C[C@@H](O)CN2C(=O)[C@@H](NC(=O)COCCCOCCNC(=O)C[C@@H]2N=C(c3ccc(Cl)cc3)c3c(sc(C)c3C)-n3c(C)nnc32)C(C)(C)C)cc1`: the Potency was 164 nM (active). Take `CC(=O)OCC(=O)[C@@]12OC(C)(C)O[C@@H]1C[C@H]1[C@@H]3C[C@H](F)C4=CC(=O)C=C[C@]4(C)[C@@]3(F)[C@@H](O)C[C@@]12C`: the “activity change, negative = inhibition” value is -17.2% (inactive). As to `CS[C@H]1SC[C@@H]2C(=O)N(C)[C@H](C(C)C)C(=O)OC[C@H](NC(=O)c3cnc4ccccc4n3)C(=O)N[C@H](C)C(=O)N(C)[C@H]1C(=O)N(C)[C@H](C(C)C)C(=O)OC[C@H](NC(=O)c1cnc3ccccc3n1)C(=O)N[C@H](C)C(=O)N2C`, the Potency is 2.9 nM (active).

As for `C[C@]12C=CC(=O)C=C1CC[C@@H]1[C@@H]2[C@@H](O)C[C@@]2(C)[C@H]1CC[C@]2(O)C(=O)CO`, the “activity change, negative = inhibition” value was -12.4% (inactive).
